Measured values as given in PubChem BioAssay (EPA / NIEHS).
Results filed as inconclusive are left out. Activity calls are given as the source filed them. How the source made its calls: active means hit-call score of the fitted dose curve at least 0.9, where 1 is the maximum; inconclusive means response in the unintended direction; inactive means score below 0.9.

Key:
[1] = molecular target: human Sirtuin 2 (SIRT2), SIRT2 (gene 22933) (UniProt Q8IXJ6); assay: NVS_ENZ_hSIRT2: NovaScreen (NVS) Enzymatic Assay for human Sirtuin 2 (SIRT2) (AID 2283217)
In short: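 Single-point duplicate screen at 25 uM, then concentration-response (max 50 uM) for chemicals passing threshold. Enzyme activity of recombinant human SIRT2 measured after 1 hr by fluorescence with mobility-shift separation of product; DMSO baseline.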

[2] = molecular target: human Tropomyosin Receptor Kinase A (TRKA), NTRK1 (gene 4914) (UniProt P04629); assay: NVS_ENZ_hTrkA: NovaScreen (NVS) Enzymatic Assay for human Tropomyosin Receptor Kinase A (TRKA) (AID 2283224)
In short: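 Compounds were screened at 25 uM in duplicate, then concentration series to a 50 uM top for those meeting threshold (e.g. 30% inhibition). Enzyme was recombinant human TrkA, incubated 1 h. Product formation was quantified by fluorescence after mobility-shift separation.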

[3] = molecular target: human Protein Tyrosine Phosphatase Non-receptor Type 6 (PTPN6), PTPN6 (gene 5777) (UniProt P29350); assay: NVS_ENZ_hPTPN6: NovaScreen (NVS) Enzymatic Assay for human Protein Tyrosine Phosphatase Non-receptor Type 6 (PTPN6) (AID 2283210)
In short: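 Recombinant human PTPN6 from SF9 cells, enzyme activity followed by fluorescence after mobility-shift separation of substrate and product at 1.33 h. Chemicals first tested at a single 25 uM in duplicate, then confirmed across concentration series; loss of signal relative to DMSO.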

[4] = molecular target: human Protein Tyrosine Phosphatase Non-receptor Type 9 (PTPN9), PTPN9 (gene 5780) (UniProt P43378); assay: NVS_ENZ_hPTPN9: NovaScreen (NVS) Enzymatic Assay for human Protein Tyrosine Phosphatase Non-receptor Type 9 (PTPN9) (AID 2283209)
In short: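 Sf9-expressed enzyme in a cell-free assay, fluorescence read 1.33 h after dosing with mobility-shift separation of substrate and product. Tested at 25 uM in duplicate, then up to 50 uM; signal loss versus DMSO.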

[5] = molecular target: human Protein Tyrosine Phosphatase Receptor Type B (PTPRB), PTPRB (gene 5787) (UniProt P23467); assay: NVS_ENZ_hPTPRB: NovaScreen (NVS) Enzymatic Assay for human Protein Tyrosine Phosphatase Receptor Type B (PTPRB) (AID 2283211)
In short: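 Recombinant human PTPRB with a fluorescent substrate, product separated by electrophoretic mobility shift; read 1 h after dosing. Primary screen in duplicate at 25 uM; actives then retested in concentration series; loss of signal versus DMSO.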

[6] = molecular target: human Protein Tyrosine Phosphatase Receptor Type F (PTPRF), PTPRF (gene 5792) (UniProt P10586); assay: NVS_ENZ_hPTPRF: NovaScreen (NVS) Enzymatic Assay for human Protein Tyrosine Phosphatase Receptor Type F (PTPRF) (AID 2283213)
In short: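 Cell-free fluorescence enzyme assay with recombinant protein and substrate; product separated by electrophoretic mobility shift. Read 1 h after dosing, single 25 uM duplicate screen, then concentration-response up to 50 uM; loss of signal vs DMSO.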

[7] = molecular target: human Protein Tyrosine Phosphatase Receptor Type M (PTPRM), PTPRM (gene 5797) (UniProt P28827); assay: NVS_ENZ_hPTPRM: NovaScreen (NVS) Enzymatic Assay for human Protein Tyrosine Phosphatase Receptor Type M (PTPRM) (AID 2283215)
In short: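 Read-out is fluorescence after electrophoretic separation of substrate and product, taken 1.33 h post-dosing with recombinant enzyme. Compounds screened at 25 uM in duplicate, then concentration series for actives; activity as signal loss relative to DMSO.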

[8] = molecular target: human Vascular Endothelial Growth Factor Receptor 1 (VEGFR1), FLT1 (gene 2321) (UniProt P17948); assay: NVS_ENZ_hVEGFR1: NovaScreen (NVS) Enzymatic Assay for human Vascular Endothelial Growth Factor Receptor 1 (VEGFR1) (AID 2283226)
In short: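 Kinase activity of recombinant human VEGFR1 was read by fluorescence after electrophoretic separation of product from substrate, 1 h post-dosing; initial duplicate single-point testing at 25 uM, followed by concentration-series follow-up, with DMSO as baseline.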

[9] = molecular target: rabbit Imidazoline 2 Central (I2C), CKB (gene 100009085) (UniProt P00567); assay: NVS_ENZ_rabI2C: NovaScreen (NVS) Enzymatic Assay for rabbit Imidazoline 2 Central (I2C) (AID 2283228)
In short: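 Rabbit brain membranes, cell-free; readout by filter-based scintillation counting 1.5 hours after dosing, loss of signal vs DMSO. Initial duplicate test at 25 uM, then concentration-response with 50 uM top concentration.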

[10] = molecular target: human Vascular Endothelial Growth Factor Receptor 3 (VEGFR3), FLT4 (gene 2324) (UniProt P35916); assay: NVS_ENZ_hVEGFR3: NovaScreen (NVS) Enzymatic Assay for human Vascular Endothelial Growth Factor Receptor 3 (VEGFR3) (AID 2283229)
In short: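 Chemicals first run in duplicate at 25 uM, with actives re-tested in concentration series to a top of 50 uM. Recombinant VEGFR3 activity measured after 1 h via fluorescence with mobility-shift product separation; inhibition fitted relative to DMSO.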

[11] = molecular target: human Vascular Endothelial Growth Factor Receptor 2 (VEGFR2), KDR (gene 3791) (UniProt P35968); assay: NVS_ENZ_hVEGFR2: NovaScreen (NVS) Enzymatic Assay for human Vascular Endothelial Growth Factor Receptor 2 (VEGFR2) (AID 2283230)
In short: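 Cell-free recombinant VEGFR2 kinase, fluorescent substrate with electrophoretic mobility-shift separation; read 1 h after dosing. Screened at 25 uM in duplicate, hits to concentration-response up to 50 uM; loss-of-signal versus DMSO.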

[12] = molecular target: rat Constitutive Nitric Oxide Synthase (CNOS), Nos1 (gene 24598) (UniProt P29476); assay: NVS_ENZ_rCNOS: NovaScreen (NVS) Enzymatic Assay for rat Constitutive Nitric Oxide Synthase (CNOS) (AID 2283236)
In short: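 Single 25 uM duplicate screen, then concentration series to 50 uM for chemicals meeting threshold. Rat brain membrane-derived CNOS activity detected radiometrically by filtration and scintillation counting, 1 h after compound addition; DMSO as baseline.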

[13] = molecular target: human Sirtuin 1 (SIRT1), SIRT1 (gene 23411) (UniProt Q96EB6); assay: NVS_ENZ_hSIRT1: NovaScreen (NVS) Enzymatic Assay for human Sirtuin 1 (SIRT1) (AID 2283219)
In short: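 Cell-free recombinant SIRT1 with a fluorescent substrate; substrate and product separated by electrophoretic mobility shift and read by fluorescence intensity, 1 h after dosing. Primary screen at 25 uM in duplicate; hits re-run in concentration-response up to 50 uM, relative to DMSO.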

[14] = molecular target: human Sirtuin 3 (SIRT3), SIRT3 (gene 23410) (UniProt Q9NTG7); assay: NVS_ENZ_hSIRT3: NovaScreen (NVS) Enzymatic Assay for human Sirtuin 3 (SIRT3) (AID 2283222)
In short: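 Cell-free enzyme assay with recombinant protein and fluorescent substrate, product separated by electrophoretic mobility shift; read 1 hour after dosing. Screened in duplicate at 25 uM, then singleton concentration-response up to 50 uM; loss of signal versus DMSO.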

[15] = molecular target: bovine Dopamine Receptor (DR), Non-selective Binding, DRD1 (gene 281125) (UniProt Q95136); assay: NVS_GPCR_bDR_NonSelective: NovaScreen (NVS) G Protein-Coupled Receptor Assay for bovine Dopamine Receptor (DR), Non-selective Binding (AID 2283241)
In short: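 Filter-based radioligand binding with bovine striatal membrane, incubated 1 h; DMSO as negative baseline. Initial duplicate single-point test at 25 uM preceded concentration series for actives.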

[16] = molecular target: human Rho Associated Coiled-coil Containing Protein Kinase 1 (ROCK1), ROCK1 (gene 6093) (UniProt Q13464); assay: NVS_ENZ_hROCK1: NovaScreen (NVS) Enzymatic Assay for human Rho Associated Coiled-coil Containing Protein Kinase 1 (ROCK1) (AID 2283214)
In short: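 Compounds first run in duplicate at 25 uM against recombinant human ROCK1, then followed in concentration series. Kinase activity was read 1 h post-dosing by fluorescence with mobility-shift separation, as signal loss relative to DMSO.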

[17] = molecular target: human SRC Proto-Oncogene, Non-receptor Tyrosine Kinase (SRC), SRC (gene 6714) (UniProt P12931); assay: NVS_ENZ_hSRC: NovaScreen (NVS) Enzymatic Assay for human SRC Proto-Oncogene, Non-receptor Tyrosine Kinase (SRC) (AID 2283223)
In short: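 Compounds passing 30% inhibition at 25 uM (duplicate) were titrated to a top concentration of 50 uM. Enzyme activity read by fluorescence with mobility-shift substrate/product separation after 1 h; DMSO baseline.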

[18] = molecular target: rat Catechol-O-Methyl Transferase (COMT), Comt (gene 24267) (UniProt P22734); assay: NVS_ENZ_rCOMT: NovaScreen (NVS) Enzymatic Assay for rat Catechol-O-Methyl Transferase (COMT) (AID 2283235)
In short: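 Rat dorsal striatum extract served as COMT source; product quantified by HPLC/spectrophotometry, read at 0 h after dosing. Primary single-concentration screen at 25 uM, followed by concentration series to a 50 uM maximum.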

[19] = test system: bovine Angiotensin II Receptor Type 2 (AT2), gene 407157; assay: NVS_GPCR_bAT2: NovaScreen (NVS) G Protein-Coupled Receptor Assay for bovine Angiotensin II Receptor Type 2 (AT2) (AID 2283240)
In short: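 Radioligand displacement on bovine cerebellar membranes, 1 hour incubation, filter-based scintillation counting; loss of signal vs DMSO. Duplicate single-point screen at 25 uM, then concentration-response to 50 uM maximum.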

Chain of human Vascular Endothelial Growth Factor Receptor 2 (VEGFR2), KDR (gene 3791) (P35968 whole entry, looked up): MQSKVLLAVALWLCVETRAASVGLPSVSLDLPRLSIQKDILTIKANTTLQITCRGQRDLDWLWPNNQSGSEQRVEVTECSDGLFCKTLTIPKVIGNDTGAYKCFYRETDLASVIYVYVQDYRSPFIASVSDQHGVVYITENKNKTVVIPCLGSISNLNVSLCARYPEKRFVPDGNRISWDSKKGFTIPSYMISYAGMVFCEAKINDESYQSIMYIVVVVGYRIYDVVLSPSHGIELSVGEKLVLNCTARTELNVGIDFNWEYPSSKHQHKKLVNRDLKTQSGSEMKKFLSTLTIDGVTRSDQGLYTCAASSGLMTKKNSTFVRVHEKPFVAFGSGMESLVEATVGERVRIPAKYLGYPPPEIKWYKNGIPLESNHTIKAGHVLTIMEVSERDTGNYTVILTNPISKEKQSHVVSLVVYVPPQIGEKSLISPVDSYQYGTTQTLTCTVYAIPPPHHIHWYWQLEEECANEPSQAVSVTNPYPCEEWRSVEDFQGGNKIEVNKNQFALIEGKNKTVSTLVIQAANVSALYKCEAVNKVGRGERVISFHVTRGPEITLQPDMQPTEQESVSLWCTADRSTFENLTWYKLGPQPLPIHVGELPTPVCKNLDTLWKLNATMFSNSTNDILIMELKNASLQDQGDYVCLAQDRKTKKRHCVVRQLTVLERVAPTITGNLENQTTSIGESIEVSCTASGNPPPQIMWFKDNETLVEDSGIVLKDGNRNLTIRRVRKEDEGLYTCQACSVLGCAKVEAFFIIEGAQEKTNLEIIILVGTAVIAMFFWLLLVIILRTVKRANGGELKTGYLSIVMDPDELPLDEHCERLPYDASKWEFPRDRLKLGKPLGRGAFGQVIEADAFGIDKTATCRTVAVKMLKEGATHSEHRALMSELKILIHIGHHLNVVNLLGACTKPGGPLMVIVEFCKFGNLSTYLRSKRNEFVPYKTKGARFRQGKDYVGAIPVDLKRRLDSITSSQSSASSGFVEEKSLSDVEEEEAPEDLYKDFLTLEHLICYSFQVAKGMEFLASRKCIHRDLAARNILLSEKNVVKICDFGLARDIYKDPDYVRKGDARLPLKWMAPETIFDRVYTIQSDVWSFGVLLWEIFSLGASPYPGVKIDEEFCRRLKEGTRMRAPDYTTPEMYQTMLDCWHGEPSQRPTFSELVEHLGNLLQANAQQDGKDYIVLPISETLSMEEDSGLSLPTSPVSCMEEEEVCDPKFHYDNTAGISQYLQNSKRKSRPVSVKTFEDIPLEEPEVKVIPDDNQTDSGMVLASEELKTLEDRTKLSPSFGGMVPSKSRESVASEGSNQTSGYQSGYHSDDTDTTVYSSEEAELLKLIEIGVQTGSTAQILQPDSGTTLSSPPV
Chain of human Protein Tyrosine Phosphatase Non-receptor Type 6 (PTPN6), PTPN6 (gene 5777) (P29350 whole entry, looked up): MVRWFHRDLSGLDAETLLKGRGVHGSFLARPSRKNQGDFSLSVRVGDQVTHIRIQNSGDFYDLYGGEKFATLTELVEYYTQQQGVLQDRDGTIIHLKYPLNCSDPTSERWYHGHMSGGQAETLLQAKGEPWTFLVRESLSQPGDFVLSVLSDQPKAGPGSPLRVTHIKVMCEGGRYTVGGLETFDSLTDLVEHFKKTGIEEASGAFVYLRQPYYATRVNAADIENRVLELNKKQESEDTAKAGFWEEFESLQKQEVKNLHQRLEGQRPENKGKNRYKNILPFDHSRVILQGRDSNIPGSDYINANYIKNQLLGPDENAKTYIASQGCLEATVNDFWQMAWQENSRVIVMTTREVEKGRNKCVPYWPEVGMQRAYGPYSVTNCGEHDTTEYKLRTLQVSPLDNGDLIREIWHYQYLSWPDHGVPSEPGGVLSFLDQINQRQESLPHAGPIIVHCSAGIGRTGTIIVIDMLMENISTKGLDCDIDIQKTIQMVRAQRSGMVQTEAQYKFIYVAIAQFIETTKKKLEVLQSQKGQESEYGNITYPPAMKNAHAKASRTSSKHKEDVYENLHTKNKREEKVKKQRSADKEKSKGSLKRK
Chain of human Vascular Endothelial Growth Factor Receptor 1 (VEGFR1), FLT1 (gene 2321) (P17948 whole entry, looked up): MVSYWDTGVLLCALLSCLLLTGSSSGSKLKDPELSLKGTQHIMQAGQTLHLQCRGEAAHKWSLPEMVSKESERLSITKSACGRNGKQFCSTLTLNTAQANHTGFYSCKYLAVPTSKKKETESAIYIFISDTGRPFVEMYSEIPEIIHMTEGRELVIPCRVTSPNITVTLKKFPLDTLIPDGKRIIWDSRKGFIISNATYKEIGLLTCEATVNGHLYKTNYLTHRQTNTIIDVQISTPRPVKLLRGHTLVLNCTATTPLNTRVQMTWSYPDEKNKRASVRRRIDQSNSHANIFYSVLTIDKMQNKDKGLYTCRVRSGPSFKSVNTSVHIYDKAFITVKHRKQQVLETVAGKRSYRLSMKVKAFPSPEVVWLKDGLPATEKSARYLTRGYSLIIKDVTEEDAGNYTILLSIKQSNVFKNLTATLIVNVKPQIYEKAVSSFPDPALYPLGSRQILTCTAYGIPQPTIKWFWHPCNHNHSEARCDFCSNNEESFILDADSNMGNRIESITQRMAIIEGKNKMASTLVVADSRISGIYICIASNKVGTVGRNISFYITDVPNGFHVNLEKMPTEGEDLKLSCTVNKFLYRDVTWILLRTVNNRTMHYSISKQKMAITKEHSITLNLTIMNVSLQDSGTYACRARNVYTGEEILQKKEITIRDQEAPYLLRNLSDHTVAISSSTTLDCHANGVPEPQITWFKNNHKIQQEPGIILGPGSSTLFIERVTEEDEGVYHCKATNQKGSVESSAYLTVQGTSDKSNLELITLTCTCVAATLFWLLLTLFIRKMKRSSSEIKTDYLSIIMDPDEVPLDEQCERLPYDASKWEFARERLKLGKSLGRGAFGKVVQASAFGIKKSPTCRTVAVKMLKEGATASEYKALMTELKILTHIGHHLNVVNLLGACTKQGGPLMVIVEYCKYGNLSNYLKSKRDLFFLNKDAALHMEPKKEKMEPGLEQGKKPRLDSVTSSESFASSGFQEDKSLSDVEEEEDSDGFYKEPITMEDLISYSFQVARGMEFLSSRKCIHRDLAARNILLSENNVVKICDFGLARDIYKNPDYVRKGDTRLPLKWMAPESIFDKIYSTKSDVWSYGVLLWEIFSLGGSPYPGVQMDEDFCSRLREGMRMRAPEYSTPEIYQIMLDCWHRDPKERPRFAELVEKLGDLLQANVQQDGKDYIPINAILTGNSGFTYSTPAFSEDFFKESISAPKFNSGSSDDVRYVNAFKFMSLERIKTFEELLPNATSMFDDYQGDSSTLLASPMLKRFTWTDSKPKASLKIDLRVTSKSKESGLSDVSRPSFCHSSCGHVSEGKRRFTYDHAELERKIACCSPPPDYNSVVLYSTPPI
Chain of human Protein Tyrosine Phosphatase Non-receptor Type 9 (PTPN9), PTPN9 (gene 5780) (P43378 whole entry, looked up): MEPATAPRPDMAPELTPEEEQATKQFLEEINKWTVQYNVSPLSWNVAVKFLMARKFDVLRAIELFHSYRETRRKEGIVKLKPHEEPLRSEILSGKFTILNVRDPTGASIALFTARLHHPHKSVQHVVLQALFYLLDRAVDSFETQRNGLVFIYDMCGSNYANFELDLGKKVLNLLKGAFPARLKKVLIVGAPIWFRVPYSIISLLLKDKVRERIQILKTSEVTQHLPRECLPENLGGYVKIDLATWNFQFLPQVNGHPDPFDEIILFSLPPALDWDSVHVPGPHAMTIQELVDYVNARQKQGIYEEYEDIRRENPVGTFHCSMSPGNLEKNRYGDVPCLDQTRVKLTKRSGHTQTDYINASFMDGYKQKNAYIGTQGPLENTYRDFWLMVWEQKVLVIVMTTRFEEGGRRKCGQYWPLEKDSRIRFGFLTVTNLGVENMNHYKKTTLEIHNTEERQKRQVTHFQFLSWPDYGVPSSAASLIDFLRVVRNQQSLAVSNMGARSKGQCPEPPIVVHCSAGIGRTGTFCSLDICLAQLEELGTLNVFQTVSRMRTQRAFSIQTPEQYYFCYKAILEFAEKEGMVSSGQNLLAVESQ
Chain of rabbit Imidazoline 2 Central (I2C), CKB (gene 100009085) (P00567 whole entry, looked up): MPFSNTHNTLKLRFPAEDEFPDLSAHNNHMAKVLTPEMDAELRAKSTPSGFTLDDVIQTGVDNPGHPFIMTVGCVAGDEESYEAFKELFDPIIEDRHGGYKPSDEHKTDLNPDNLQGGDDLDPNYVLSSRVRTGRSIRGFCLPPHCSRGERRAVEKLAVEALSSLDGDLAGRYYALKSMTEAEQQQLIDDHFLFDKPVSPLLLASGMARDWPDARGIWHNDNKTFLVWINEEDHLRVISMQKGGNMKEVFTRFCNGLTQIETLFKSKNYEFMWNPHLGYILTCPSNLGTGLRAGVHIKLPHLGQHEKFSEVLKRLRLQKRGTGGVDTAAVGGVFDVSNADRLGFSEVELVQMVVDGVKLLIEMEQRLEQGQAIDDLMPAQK
Chain of human Sirtuin 1 (SIRT1), SIRT1 (gene 23411) (Q96EB6 whole entry, looked up): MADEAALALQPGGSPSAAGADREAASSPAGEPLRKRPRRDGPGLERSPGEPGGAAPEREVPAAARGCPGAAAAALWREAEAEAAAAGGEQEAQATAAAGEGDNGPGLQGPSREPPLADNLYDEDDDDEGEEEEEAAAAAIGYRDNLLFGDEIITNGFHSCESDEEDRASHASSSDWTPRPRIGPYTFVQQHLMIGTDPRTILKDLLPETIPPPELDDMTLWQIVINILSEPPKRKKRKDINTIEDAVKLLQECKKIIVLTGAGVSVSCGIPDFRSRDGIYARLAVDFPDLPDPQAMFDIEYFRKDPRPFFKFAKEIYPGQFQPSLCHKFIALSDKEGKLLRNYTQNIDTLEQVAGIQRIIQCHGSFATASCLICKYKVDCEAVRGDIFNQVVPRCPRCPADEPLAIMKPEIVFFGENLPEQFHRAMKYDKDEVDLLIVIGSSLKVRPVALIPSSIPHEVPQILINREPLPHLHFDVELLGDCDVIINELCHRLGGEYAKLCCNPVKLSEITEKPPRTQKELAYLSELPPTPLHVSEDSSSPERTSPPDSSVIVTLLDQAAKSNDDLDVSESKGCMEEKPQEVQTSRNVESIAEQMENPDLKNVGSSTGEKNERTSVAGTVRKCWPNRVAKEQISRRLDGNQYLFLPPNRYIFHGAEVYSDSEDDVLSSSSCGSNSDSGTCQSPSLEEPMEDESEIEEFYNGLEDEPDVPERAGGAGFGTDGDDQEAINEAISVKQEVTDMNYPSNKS

SMILES: CC(=O)OCCC(C)C
- outcome [1]: inactive
- outcome [2]: inactive

SMILES: CC(C)CCCCCCCOC(=O)CCCCC(=O)OCCCCCCCC(C)C
- outcome [3]: inactive

SMILES: CN(C)c1ccc(N=NS(=O)(=O)O)cc1
- outcome [4]: inactive
- outcome [5]: inactive
- outcome [6]: inactive
- outcome [7]: inactive
- outcome [8]: inactive
- AC50 [9]: 23.8 µM (active)
- outcome [10]: inactive
- outcome [11]: inactive
- outcome [12]: inactive

SMILES: CNCc1ccc(NC(=O)c2c[nH]c3c2C(=O)CCC3)cc1
- outcome [13]: inactive

SMILES: Cc1[nH]cnc1C[C@H]1CCc2c(C)c3ccccc3n2C1=O
- outcome [14]: inactive
- outcome [9]: inactive
- AC50 [15]: 8.58 µM (active)

SMILES: COc1ccc2sc(C(=O)Nc3nnn[nH]3)c(OC(C)C)c2c1
- AC50 [16]: 7.67 µM (active)
- outcome [11]: inactive

SMILES: CC1(C)C(=O)N(Br)C(=O)N1Br
- outcome [14]: inactive
- AC50 [12]: 12.2 µM (active)

SMILES: NC(=O)NO
- outcome [3]: inactive

SMILES: Cc1ccc(N)cc1O
- outcome [4]: inactive
- outcome [5]: inactive
- outcome [6]: inactive
- outcome [1]: inactive
- outcome [13]: inactive
- outcome [8]: inactive
- outcome [10]: inactive
- outcome [11]: inactive

SMILES: O=c1n(CC2CO2)c(=O)n(CC2CO2)c(=O)n1CC1CO1 (stereo not given)
- outcome [4]: inactive
- outcome [3]: inactive

SMILES: O=C(O)c1cc(N=Nc2ccc(S(=O)(=O)Nc3ccccn3)cc2)ccc1O
- outcome [4]: inactive
- outcome [6]: inactive
- outcome [7]: inactive
- outcome [8]: inactive
- outcome [10]: inactive
- outcome [11]: inactive

SMILES: CC(C)=CCC/C(C)=C/CO
- outcome [4]: inactive

SMILES: COCCOc1cc2cc(C(=O)NC3CCN(C(C)C)CC3)n(CC(=O)Nc3ccc(Cl)cn3)c2cn1
- outcome [17]: inactive

SMILES: Cn1c(=O)cc(Oc2ccc(F)cc2F)c2cnc(NCC(C)(C)O)nc21
- AC50 [8]: 29.9 µM (active)

SMILES: CC(O)CN(CCN(CC(C)O)CC(C)O)CC(C)O (stereo not given)
- outcome [10]: inactive

SMILES: CC(C)CCO
- outcome [18]: inactive

SMILES: O=C(OC[C@H]1O[C@@H](OC(=O)c2cc(O)c(O)c(OC(=O)c3cc(O)c(O)c(O)c3)c2)[C@H](OC(=O)c2cc(O)c(O)c(OC(=O)c3cc(O)c(O)c(O)c3)c2)[C@@H](OC(=O)c2cc(O)c(O)c(OC(=O)c3cc(O)c(O)c(O)c3)c2)[C@@H]1OC(=O)c1cc(O)c(O)c(OC(=O)c2cc(O)c(O)c(O)c2)c1)c1cc(O)c(O)c(OC(=O)c2cc(O)c(O)c(O)c2)c1
- AC50 [18]: 0.371 µM (active)

SMILES: COc1ccc(/C=C/S(=O)(=O)NC(=O)c2ccc(C)cc2Cl)cc1
- AC50 [19]: 15.2 µM (active)

SMILES: O=C(NS(=O)(=O)/C=C/c1ccccc1)c1ccc(F)cc1Cl
- AC50 [19]: 15 µM (active)
